# Measured values from the supplement of paper PMC4466140.
# Assays:
# Experiment in all cases: SPOT peptide array binding signal intensity (averaged, normalized) (arbitrary units (background-subtracted, floor 0; scale differs between SH3 domains)); higher = stronger binding of the SH3 domain to the peptide
# AgAbp1 = target: AgAbp1
# Experimental: (§1)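 GST-tagged SH3 domains from S. cerevisiae (Sc), A. gossypii (Ag), C. albicans (Ca) and S. pombe (Sp) were incubated at 10 ug/ml overnight at 4 C on cellulose SPOT membranes carrying 292 synthetic 15-mer peptides mined from the S. cerevisiae proteome (cysteines replaced by serines). Binding was detected with anti-GST antibody, HRP secondary and chemiluminescence, quantified with Genespotter, and reported as normalized spot intensities averaged over biological replicates.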
# AgBbc1 = target: AgBbc1
# Experimental: as §1
# AgBem1-D1 = target: AgBem1-D1
# Experimental: as §1
# AgBzz1-D1 = target: AgBzz1-D1
# Experimental: as §1
# AgBzz1-D2 = target: AgBzz1-D2
# Experimental: as §1
# AgCyk3 = target: AgCyk3
# Experimental: as §1
# AgFus1 = target: AgFus1
# Experimental: as §1
# AgHof1 = target: AgHof1
# Experimental: as §1
# AgHse1 = target: AgHse1
# Experimental: as §1
# AgLsb1 = target: AgLsb1
# Experimental: as §1
# AgLsb4 = target: AgLsb4
# Experimental: as §1
# AgMyo5 = target: AgMyo5
# Experimental: as §1
# AgNbp2 = target: AgNbp2
# Experimental: as §1
# AgRvs167 = target: AgRvs167
# Experimental: as §1
# AgSho1 = target: AgSho1
# Experimental: as §1
# AgSla1-D1-D2 = target: AgSla1-D1-D2
# Experimental: as §1
# AgSla1-D3 = target: AgSla1-D3
# Experimental: as §1
# CaAbp1-D1 = target: CaAbp1-D1
# Experimental: as §1
# CaAbp1-D2 = target: CaAbp1-D2
# Experimental: as §1
# CaBbc1 = target: CaBbc1
# Experimental: as §1
# CaBem1-D1 = target: CaBem1-D1
# Experimental: as §1
# CaBzz1-D1 = target: CaBzz1-D1
# Experimental: as §1
# CaBzz1-D2 = target: CaBzz1-D2
# Experimental: as §1
# CaCyk3 = target: CaCyk3
# Experimental: as §1
# CaFus1 = target: CaFus1
# Experimental: as §1
# CaHof1 = target: CaHof1
# Experimental: as §1
# CaHse1 = target: CaHse1
# Experimental: as §1
# CaLsb1 = target: CaLsb1
# Experimental: as §1
# CaLsb4 = target: CaLsb4
# Experimental: as §1
# CaMyo5 = target: CaMyo5
# Experimental: as §1
# CaNbp2 = target: CaNbp2
# Experimental: as §1
# CaRvs167 = target: CaRvs167
# Experimental: as §1
# CaRvs167-3 = target: CaRvs167-3
# Experimental: as §1
# CaSho1 = target: CaSho1
# Experimental: as §1
# CaSla1-D1-D2 = target: CaSla1-D1-D2
# Experimental: as §1
# CaSla1-D3 = target: CaSla1-D3
# Experimental: as §1
# ScAbp1 = target: ScAbp1
# Experimental: as §1
# ScBbc1 = target: ScBbc1
# Experimental: as §1
# ScBem1-D1 = target: ScBem1-D1
# Experimental: as §1
# ScBzz1-D1 = target: ScBzz1-D1
# Experimental: as §1
# ScBzz1-D2 = target: ScBzz1-D2
# Experimental: as §1
# ScCyk3 = target: ScCyk3
# Experimental: as §1
# ScFus1 = target: ScFus1
# Experimental: as §1
# ScHof1 = target: ScHof1
# Experimental: as §1
# ScHse1 = target: ScHse1
# Experimental: as §1
# ScLsb1 = target: ScLsb1
# Experimental: as §1
# ScLsb2 = target: ScLsb2
# Experimental: as §1
# ScLsb3 = target: ScLsb3
# Experimental: as §1
# ScLsb4 = target: ScLsb4
# Experimental: as §1
# ScMyo3 = target: ScMyo3
# Experimental: as §1
# ScMyo5 = target: ScMyo5
# Experimental: as §1
# ScNbp2 = target: ScNbp2
# Experimental: as §1
# ScPex13 = target: ScPex13
# Experimental: as §1
# ScRvs167 = target: ScRvs167
# Experimental: as §1
# ScSho1 = target: ScSho1
# Experimental: as §1
# ScSla1-D1-D2 = target: ScSla1-D1-D2
# Experimental: as §1
# ScSla1-D3 = target: ScSla1-D3
# Experimental: as §1
# SpAbp1-D1 = target: SpAbp1-D1
# Experimental: as §1
# SpBbc1 = target: SpBbc1
# Experimental: as §1
# SpBzz1-D1 = target: SpBzz1-D1
# Experimental: as §1
# SpBzz1-D2 = target: SpBzz1-D2
# Experimental: as §1
# SpCyk3 = target: SpCyk3
# Experimental: as §1
# SpHof1 = target: SpHof1
# Experimental: as §1
# SpHof1-2 = target: SpHof1-2
# Experimental: as §1
# SpHof1-3 = target: SpHof1-3
# Experimental: as §1
# SpHse1 = target: SpHse1
# Experimental: as §1
# SpLsb1 = target: SpLsb1
# Experimental: as §1
# SpLsb4 = target: SpLsb4
# Experimental: as §1
# SpMyo1 = target: SpMyo1
# Experimental: as §1
# SpNbp2 = target: SpNbp2
# Experimental: as §1
# SpPex13 = target: SpPex13
# Experimental: as §1
# SpRvs167 = target: SpRvs167
# Experimental: as §1
# SpSla1-D1-D2 = target: SpSla1-D1-D2
# Experimental: as §1
# SpSla1-D3 = target: SpSla1-D3
# Experimental: as §1
binder,measurement,setting,value
QRIRKIPGIPLMSVG,SPOT peptide array binding signal intensity,AgAbp1,26
same,SPOT peptide array binding signal intensity,AgBbc1,184
same,SPOT peptide array binding signal intensity,AgBem1-D1,63.5
same,SPOT peptide array binding signal intensity,AgBzz1-D1,19.5
same,SPOT peptide array binding signal intensity,AgBzz1-D2,34
same,SPOT peptide array binding signal intensity,AgCyk3,1
same,SPOT peptide array binding signal intensity,AgFus1,296
same,SPOT peptide array binding signal intensity,AgHof1,29.2
same,SPOT peptide array binding signal intensity,AgHse1,194
same,SPOT peptide array binding signal intensity,AgLsb1,13.8
same,SPOT peptide array binding signal intensity,AgLsb4,258
same,SPOT peptide array binding signal intensity,AgMyo5,≤ 0
same,SPOT peptide array binding signal intensity,AgNbp2,486
same,SPOT peptide array binding signal intensity,AgRvs167,54.8
same,SPOT peptide array binding signal intensity,AgSho1,104
same,SPOT peptide array binding signal intensity,AgSla1-D1-D2,40.5
same,SPOT peptide array binding signal intensity,AgSla1-D3,11.5
same,SPOT peptide array binding signal intensity,CaAbp1-D1,253
same,SPOT peptide array binding signal intensity,CaAbp1-D2,358
same,SPOT peptide array binding signal intensity,CaBbc1,226
same,SPOT peptide array binding signal intensity,CaBem1-D1,34.5
same,SPOT peptide array binding signal intensity,CaBzz1-D1,162
same,SPOT peptide array binding signal intensity,CaBzz1-D2,106
same,SPOT peptide array binding signal intensity,CaCyk3,49.5
same,SPOT peptide array binding signal intensity,CaFus1,707
same,SPOT peptide array binding signal intensity,CaHof1,0.25
same,SPOT peptide array binding signal intensity,CaHse1,94.2
same,SPOT peptide array binding signal intensity,CaLsb1,1.25
same,SPOT peptide array binding signal intensity,CaLsb4,2460
same,SPOT peptide array binding signal intensity,CaMyo5,1.5
same,SPOT peptide array binding signal intensity,CaNbp2,549
same,SPOT peptide array binding signal intensity,CaRvs167,296
same,SPOT peptide array binding signal intensity,CaRvs167-3,6.5
same,SPOT peptide array binding signal intensity,CaSho1,303
same,SPOT peptide array binding signal intensity,CaSla1-D1-D2,817
same,SPOT peptide array binding signal intensity,CaSla1-D3,38.5
same,SPOT peptide array binding signal intensity,ScAbp1,99
same,SPOT peptide array binding signal intensity,ScBbc1,32.5
same,SPOT peptide array binding signal intensity,ScBem1-D1,13.5
same,SPOT peptide array binding signal intensity,ScBzz1-D1,2
same,SPOT peptide array binding signal intensity,ScBzz1-D2,25
same,SPOT peptide array binding signal intensity,ScCyk3,7
same,SPOT peptide array binding signal intensity,ScFus1,284
same,SPOT peptide array binding signal intensity,ScHof1,2
same,SPOT peptide array binding signal intensity,ScHse1,553
same,SPOT peptide array binding signal intensity,ScLsb1,9.25
same,SPOT peptide array binding signal intensity,ScLsb2,13
same,SPOT peptide array binding signal intensity,ScLsb3,3970
same,SPOT peptide array binding signal intensity,ScLsb4,349
same,SPOT peptide array binding signal intensity,ScMyo3,≤ 0
same,SPOT peptide array binding signal intensity,ScMyo5,≤ 0
same,SPOT peptide array binding signal intensity,ScNbp2,672
same,SPOT peptide array binding signal intensity,ScPex13,408
same,SPOT peptide array binding signal intensity,ScRvs167,1160
same,SPOT peptide array binding signal intensity,ScSho1,1280
same,SPOT peptide array binding signal intensity,ScSla1-D1-D2,1610
same,SPOT peptide array binding signal intensity,ScSla1-D3,64
same,SPOT peptide array binding signal intensity,SpAbp1-D1,116
same,SPOT peptide array binding signal intensity,SpBbc1,9.25
same,SPOT peptide array binding signal intensity,SpBzz1-D1,176
same,SPOT peptide array binding signal intensity,SpBzz1-D2,5.75
same,SPOT peptide array binding signal intensity,SpCyk3,5
same,SPOT peptide array binding signal intensity,SpHof1,140
same,SPOT peptide array binding signal intensity,SpHof1-2,51.5
same,SPOT peptide array binding signal intensity,SpHof1-3,440
same,SPOT peptide array binding signal intensity,SpHse1,242
same,SPOT peptide array binding signal intensity,SpLsb1,17
same,SPOT peptide array binding signal intensity,SpLsb4,3060
same,SPOT peptide array binding signal intensity,SpMyo1,≤ 0
same,SPOT peptide array binding signal intensity,SpNbp2,359
same,SPOT peptide array binding signal intensity,SpPex13,22
same,SPOT peptide array binding signal intensity,SpRvs167,1140
same,SPOT peptide array binding signal intensity,SpSla1-D1-D2,89.5
same,SPOT peptide array binding signal intensity,SpSla1-D3,27
